Data: PubChem BioAssay AID1030 (National Center for Advancing Translational Sciences (NCATS), 2008)
Hit rate of the full screen: of about 220,000 compounds, about 16,000 (7.3%) were called active. About 25% were inconclusive and are not listed. The call rests on the fitted dose curve; in most records, active means well fitted inhibition curve with a large enough effect (not every such curve was filed as active); inconclusive means small, poorly fitted or top-dose-only effect, or another doubt; inactive means no such curve, though single readings can be large or run the other way. The entries come from a sample that favours actives as a whole.

Molecular target: Aldehyde dehydrogenase 1A1 (Homo sapiens) (UniProt P00352)
Experiment: qHTS Assay for Inhibitors of Aldehyde Dehydrogenase 1 (ALDH1A1);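 on activity, negative = inhibition: plate controls were no enzyme wells and a reference inhibitor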
Settings: Purified ALDH1A1, NADH fluorescence, propionaldehyde substrate; series mostly up to 75.3 µM; activity, negative = inhibition: at the top concentration
Potency means the concentration at half of the fitted maximal effect.

Chain of Aldehyde dehydrogenase 1A1 (Homo sapiens) (P00352 whole entry, looked up): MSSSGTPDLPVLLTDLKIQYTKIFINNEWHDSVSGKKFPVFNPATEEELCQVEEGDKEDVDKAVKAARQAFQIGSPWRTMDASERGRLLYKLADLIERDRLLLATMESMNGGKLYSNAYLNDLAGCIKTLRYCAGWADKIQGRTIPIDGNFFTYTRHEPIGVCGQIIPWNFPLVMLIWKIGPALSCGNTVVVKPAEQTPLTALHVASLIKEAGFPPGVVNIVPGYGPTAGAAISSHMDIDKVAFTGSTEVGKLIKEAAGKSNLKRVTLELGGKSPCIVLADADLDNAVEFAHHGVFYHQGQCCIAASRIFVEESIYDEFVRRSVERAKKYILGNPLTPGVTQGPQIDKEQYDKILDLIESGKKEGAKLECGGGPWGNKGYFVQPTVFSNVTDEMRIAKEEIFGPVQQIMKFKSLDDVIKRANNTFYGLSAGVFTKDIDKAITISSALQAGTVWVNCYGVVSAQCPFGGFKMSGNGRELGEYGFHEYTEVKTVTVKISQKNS

activity, negative = inhibition, inactive:
N#Cc1c(-c2ccc(Cl)cc2)c2c([nH]c1=S)CCCC2 18.4%
O=C(/C=C/c1ccccc1)Oc1coc(CSc2ncccn2)cc1=O -8.97%
COC(=O)CCC(=O)N1CCCC(CO)(Cc2ccccc2)C1 (stereo not given) 1.8%
COCCNc1cc(NCCOC)c([N+](=O)[O-])cc1[N+](=O)[O-] 5.02%
COC(=O)c1cc(C)sc1NC(=O)CC1Nc2ccccc2NC1=O (stereo not given) -11.8%
Cc1ccc(C(=O)Cc2nnc(C)s2)cc1 5.21%
O=C(c1cccc(F)c1)N1CCN(c2ccc([N+](=O)[O-])c3cccnc23)CC1 -6.77%
O=C(c1ccc(Cl)cc1)c1ccc(OCC(O)CN2CCCCC2)cc1 (stereo not given) 7.65%
CCCOC(=O)c1[nH]c2c(c1C)C(=O)CC(c1cccs1)C2 (stereo not given) 12.3%
CCOc1ccc(NC(=O)CN(C)CC(=O)NC(C)c2ccccc2)cc1OCC (stereo not given) -0.197%
CC(C)(C)c1nnc(N/N=C/c2ccc(O)cc2)n(N)c1=O -9.92%
CN1CCN(C(=O)CCc2ncc(C(F)(F)F)cc2Cl)CC1 3.64%
COc1ccc(C(=O)Nc2ccc3c(c2)OCO3)cc1OC 5.14%
COC(=O)C1=C(C)N(C)C(=S)NC1c1cc(OC)ccc1OC (stereo not given) 5.5%
O=C(Cc1ccc(F)cc1)N/N=C/c1ccc2c(c1)OCO2 -2.31%
CCc1nnc(NC(=O)c2cccs2)s1 9%
O=C(Nc1ccccc1C(F)(F)F)N1CCCC1c1cccnc1 (stereo not given) 1.15%
O=C(CCN1C(=O)C2C3C=CC(C3)C2C1=O)Oc1ccc2ccccc2c1 (stereo not given) -9.74%
CN1CCN(C(CNS(=O)(=O)c2cccs2)c2cccnc2)CC1 (stereo not given) -6.14%
CC(C)(C)C1CCC(=NNC(=O)c2ccc(Br)o2)CC1 (stereo not given) -0.649%
Cc1ccc(C(=O)OC2CCCN(C)C2)cc1 (stereo not given) 7.18%
Cc1c(C(N)=O)sc2ncn(CCOc3ccccc3)c(=O)c12 -1.68%
COc1ccccc1N1CCN(C(=O)c2ccc(Cl)c(S(=O)(=O)N3CCCC3)c2)CC1 0.0267%
O=C(O)c1cccc(S(=O)(=O)NCCO)c1 -6.88% [at 13.5 µM]
COc1ccccc1NC(=O)C[n+]1ccccc1 0.275%
CCOC(=O)C(C)Sc1nnc(CSc2nc3nc(C)cc(C)n3n2)o1 (stereo not given) 12.7%
Cc1ncc([N+](=O)[O-])n1CCOC(=O)c1ccc(Br)cc1 4.54%
Cc1ccc(S(=O)(=O)NC(C(=O)N2CCOCCOCCOCCOCC2)c2ccccc2)cc1 (stereo not given) -1.15%
Cn1cc(CCC(=O)N2CCCC(C(=O)c3ccc(C(C)(C)C)cc3)C2)cn1 (stereo not given) -17.2%
CC(C)C(c1nnnn1Cc1ccccc1)N1CCC(C(N)=O)CC1 (stereo not given) 7.52%
COc1cc(-c2nnn(CC(=O)NCc3ccccc3)n2)cc(OC)c1OC 3.6%
O=C(CSc1nnc(-c2ccc([N+](=O)[O-])cc2)o1)Nc1ccccn1 7.02%
COCC1CCCN(Cc2cn[nH]c2-c2cc3ccccc3o2)C1 (stereo not given) -0.0091%
CCC(C)(C)C1CCC(=NNC(=O)c2ccc(Br)o2)CC1 (stereo not given) -10.7%
CN1CCC(=NNC(=O)CN(c2cccc(Cl)c2)S(C)(=O)=O)CC1 10.8%
O=C(Nc1ccc(N2CCOCC2)cc1)c1ccc2c(c1)OCO2 3.33%
COc1ccc(N2C(=O)C(Cc3ccccc3)NC2=S)cc1 (stereo not given) 14.4%
Cc1cc(NC(=O)CSc2nnc(Nc3ccccc3F)s2)no1 16.2%
Fc1ccccc1COc1ccccc1CNCc1ccncc1 8.32%
COc1ccc(-n2c(SCC(=O)Nc3sc4c(c3C#N)CCCC4)nnc2-c2ccc(O)cc2)cc1 1.64%
CSc1ncccc1C(=O)OCc1ccc(Br)cc1 9.11%
COC(=O)c1c(NC(=O)c2cccs2)sc2c1CCCC2 5.12%
CCN(CC)C(=O)Oc1ccc(OC(=O)N(CC)CC)cc1 -3.17%
O=[N+]([O-])c1ccccc1NCc1ccccc1Cl -2.06%
Nc1nnc(SCC(=O)NC2CCCc3ccccc32)s1 (stereo not given) 2.71%
CCC(CC)C(=O)N1CC(=O)Nc2ccc(Br)cc2C1c1ccccc1 (stereo not given) 0.759%
COc1cccc(-n2c(SCC(=O)c3c[nH]c4ccccc34)nc3ccccc3c2=O)c1 15.6%
Cc1cc(C)c2nc(SCC(=O)N(C)C3CCS(=O)(=O)C3)cc(C)c2c1 (stereo not given) -4.71%
COc1ccnc(Oc2ccccc2)c1-c1ncn[nH]1 -0.551%
Cc1nnc(SCc2cccc(Cl)c2)n(N)c1=O 4.04%
C(=N/Nc1cc(N2CCOCC2)nc(N2CCOCC2)n1)/c1ccccc1 7.34%
CCOC(=O)c1sc2nc(SC)nc(-c3ccccc3)c2c1N -4.78%
Fc1ccccc1Cc1ccc(Cl)nn1 -3.18%
COC(=O)c1ccccc1NC(=O)CSc1nnnn1C 2.76%
O=C1CSC(c2ccccc2)N1c1nc(-c2ccc(Cl)cc2Cl)cs1 (stereo not given) 5.19%
CC(=O)N1N=C(c2ccccc2)OC1c1cccnc1 (stereo not given) -7.83%
Cn1cccc1Cc1nnc(SCC(=O)NCCc2ccccc2)n1-c1ccc(F)cc1 -0.308%
Cn1cnnc1Sc1ccc(S(C)(=O)=O)cc1[N+](=O)[O-] 8.01%
CCOC(=O)N/N=C/c1cccnc1 14.9%
Cc1nnc(SCC(=O)N2CCc3ccccc3C2)s1 -3.58%
O=C(CN1C(=O)CCC1=O)Nc1ccc(S(=O)(=O)N2CCOCC2)cc1 9.11%
CCOc1ccc(N2C(=O)CC(N(CCc3ccc(OC)c(OC)c3)C(=S)Nc3ccccc3)C2=O)cc1 (stereo not given) 4.94%
COc1ccc(Br)cc1C(=O)Nc1cccc(C)c1C -13.1%
O=C(NNC(=O)c1ccc(Cl)cc1Cl)c1cccs1 7.06%
COc1ccccc1C1CCN(c2ccc([N+](=O)[O-])cn2)CC1 -3.06%
CCOc1ccc(NC(=O)CSc2ncnc3c2sc2ccccc23)cc1 -5.68%
CC(C)(C)c1ccc(/C=C2\Oc3c(ccc(O)c3CN3CCN(CCO)CC3)C2=O)cc1 -12.5%
CN(C)CCCN1C(=O)CSC1c1ccc([N+](=O)[O-])cc1 (stereo not given) 4.08%
COc1ccc(CCN=C2SCC(=O)N2Cc2ccccc2)cc1OC -6.04%
COc1cccc(NC(=O)C(Sc2nnnn2C)c2ccccc2)c1 (stereo not given) 5.1%
Cc1ccc(C(=O)COC(=O)CCCC(=O)NC2CCCCC2)cc1[N+](=O)[O-] -7.14%
CC(=O)NC(Cc1c[nH]c2ccccc12)C(=O)O (stereo not given) 9.05%
COC(=O)c1c(C)oc2ccc(N(C(=O)Oc3ccccc3)S(=O)(=O)c3ccccc3)cc12 -1.58%
CC(=O)Oc1ccc(C)cc1N1C(=O)c2ccc(C(=O)O)cc2C1=O 2.51%
c1ccc(-c2cc(N3CCCCC3)c3ccccc3n2)cc1 -14.9%
CCNC(=O)COC(=O)/C=C/c1c(C)nn(Cc2cccc(OC)c2)c1Cl -14.4%
Cc1ccc(S(=O)(=O)CC(=O)Nc2c(C)n(C)n(-c3ccccc3)c2=O)cc1 -4.24%
COc1cc(Cl)c(S(=O)(=O)n2cnc(C)c2)cc1Cl 10.4%
Cc1ccccc1C(=O)OC1OC(=O)C(Cl)=C1Nc1ccccc1 (stereo not given) -17.1%
O=C1CCN(C(=S)NCCc2ccccc2)CC1 0.459%
CCCS(=O)(=O)N1CCC(CCOc2ccccc2)(C(=O)OCC)CC1 -8.63%
CC(Oc1cccc(NC(=O)c2cccs2)c1)C(=O)c1ccccc1 (stereo not given) 0.485%
Cc1cccc(NC(=O)CSc2nnc(-c3ccco3)o2)c1 -0.84%
O=Cc1cn(Cc2ccccc2)nc1-c1cccnc1 -6.61%
CCOc1ccc(C2C(C(=O)O)c3ccccc3C(=O)N2CCN2CCOCC2)cc1 (stereo not given) 4.96%
CCOC(=O)C1(CCOc2ccccc2)CCN(C(=O)c2cncs2)CC1 -4.17%
CCOC(=O)c1sc(NC(=O)CSc2n[nH]c(CC)n2)nc1C -0.18%
N#CCCN1CCN(S(=O)(=O)c2ccc(S(=O)(=O)N3CCCC3)cc2)CC1 -6.46%
CCN(C(=O)c1ccc(Br)cc1)c1ccccc1 -4.18%
CC(C)CN1CCNC(=O)C1CC(=O)N(C)CC1CCOCC1 (stereo not given) -15.6%

Potency, active:
COc1ccc(-n2c(=S)[nH]c3sc4c(c3c2=O)CCc2ccccc2-4)cc1 3.98 µM
CCC(c1nnnn1Cc1ccco1)N(CCc1ccccc1)Cc1cc2ccc(OC)cc2[nH]c1=O (stereo not given) 10 µM
COc1ccc(-c2nc(N)sc2C2(O)C(=O)Nc3c(Br)cc(F)cc32)cc1OC (stereo not given) 11.2 µM
O=C(O)/C=C\C(=O)Nc1ccc(OCc2ccccc2)cc1 25.1 µM
CCOc1ccc(C(=O)N(Cc2ccc(N(C)C)cc2)C2CCS(=O)(=O)C2)cc1 (stereo not given) 12.6 µM
COc1ccc(CCN2C(=O)C3CC=C(C)CC3C2=O)cc1OC (stereo not given) 17.8 µM
CN(C)S(=O)(=O)c1cccc(NC(=S)N/N=C/C(=O)c2ccccc2)c1 8.91 µM
CC1(C)Cc2cccc(OCC(=O)N3CCN(c4ccc([N+](=O)[O-])cc4)CC3)c2O1 10 µM
Cc1cc(C)c(NC(=S)N2CCCC2C(=O)O)c(C)c1 (stereo not given) 22.4 µM
CCOC(=O)c1cccc(NC(=O)CN(c2ccc(C)cc2)S(=O)(=O)c2c(C)noc2C)c1 7.94 µM
O=C(CSc1ncn[nH]1)Nc1ccnc2ccccc12 22.4 µM
COc1ccc(C(=O)OCC(=O)NCC2CCCCC2)cc1S(=O)(=O)N1CCCc2ccccc21 20 µM
COC(=O)c1ccc(NC(=O)CSc2nnc(CNc3ccc(OC)cc3)n2C)cc1 28.2 µM
Cc1noc(/C=C/c2ccco2)c1S(=O)(=O)N1CCC(C(=O)Nc2ccc(Cl)cn2)CC1 15.8 µM
CCc1ccc(-n2c(=S)sc3c(=O)n(-c4ccccc4OC)c(=S)[nH]c32)cc1 12.6 µM
Cc1ccc2c(c1)C(c1ccccc1)N(C(=O)c1ccc(S(=O)(=O)N3CCOCC3)cc1)CC(=O)N2 (stereo not given) 7.94 µM
CCc1nc(C)cn1S(=O)(=O)c1cc([N+](=O)[O-])ccc1Cl 7.94 µM
CCOCC(=O)Nc1ncc(S(=O)(=O)c2ccc([N+](=O)[O-])cc2)s1 3.55 µM
CCOC(=O)c1ccc(CS(=O)c2ccc(Cl)cc2)o1 (stereo not given) 2.82 µM
CCOC(=O)C1(Cc2cccc(OC)c2)CCN(C(C)CC(C)(C)O)CC1 (stereo not given) 3.55 µM
